Test systems include HCT-15 colon; HT29 colon; SNB-75 CNS; SNB-19 CNS; U251 CNS; PC-3 prostate; SK-MEL-5 melanoma; UACC-62 melanoma; LOX IMVI melanoma; SK-MEL-28 melanoma; SK-MEL-2 melanoma; EKVX NSCLC; SN12C renal; UO-31 renal; TK-10 renal; ACHN renal; CAKI-1 renal; CCRF-CEM leukemia; MOLT-4 leukemia.
What all share (experiment): NCI-60 one-dose screen, 48 h (100 = growth as untreated, 0 = no growth, -100 = all killed)
Common to all, as to details: 10 µM unless noted

The panel holds about 83,000 compounds, 20% with a hit somewhere; the sample as a whole holds those more often.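 How to read the values: 0–100, growth inhibition (40 = 60% inhibited); 0, no net growth; -100 to 0, cell death (-40 = 40% of starting cells died; -100 = all dead).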 A number with no mark means an inactive call. Active and inactive are the calls of the source. Rule for the calls: active = growth percent below 10; inactive = the rest.

Take `O=S(=O)(NCCNc1nccc(-c2c(-c3cccc(O)c3)nc3occn23)n1)c1cccc(F)c1`: the growth in the test with HCT-15 colon is 95.5%; in the test with HT29 colon it was 51.2%; with SNB-75 CNS it was 80.6%; in the test with SNB-19 CNS it was 102%; in the test with U251 CNS, 98.3%; in the test on PC-3 prostate, 86.8%. Besides, the growth in the test on SK-MEL-5 melanoma was 46.4%; in the test on UACC-62 melanoma, 14%; in the test with LOX IMVI melanoma, 64.8%; in the test with SK-MEL-28 melanoma, 50.1%; in the test on SK-MEL-2 melanoma, 61.1%; in the test with EKVX NSCLC it was 97.1%. Further, the growth in the test on SN12C renal was 76.6%; in the test on UO-31 renal it was 92.7%; in the test with TK-10 renal it was 136%; in the test on ACHN renal, 78%; in the test with CAKI-1 renal, 71.6%; with CCRF-CEM leukemia, 91.7%. Also, the growth in the test on MOLT-4 leukemia is 93%.
For `COC(=O)CNC(=O)[C@]12CCC(C)(C)C[C@H]1C1=CC[C@@H]3[C@@]4(C)Cc5c([nH]c6ccccc56)C(C)(C)[C@@H]4CC[C@@]3(C)[C@]1(C)CC2`, the growth in the test on HCT-15 colon is 87.7%; with HT29 colon, 81%; with SNB-75 CNS it was 87.6%; in the test with SNB-19 CNS it was 92.2%; with U251 CNS, 82.3%; in the test on PC-3 prostate, 74.4%. For the same molecule, the growth was 98.1% with SK-MEL-5 melanoma; 81.7% in the test with UACC-62 melanoma; 94% with LOX IMVI melanoma; 96.7% in the test on SK-MEL-28 melanoma; 77.3% in the test with SK-MEL-2 melanoma; 88.6% in the test on EKVX NSCLC. Further, the growth in the test with SN12C renal was 89.8%; in the test with UO-31 renal, 65.3%; with TK-10 renal, 90.3%; with ACHN renal, 49.1%; in the test with CAKI-1 renal, 71.2%; with CCRF-CEM leukemia, 87.3%. The growth with MOLT-4 leukemia was 63.6%.
Take `N/C(=N\C(N)=N\c1nc2ccccc2s1)c1cccc(Cl)c1`: the growth in the test on HCT-15 colon is 32.1%; with HT29 colon it was 95.1%; in the test on SNB-75 CNS, 95.2%; in the test on SNB-19 CNS it was 97.1%; in the test with U251 CNS it was 48.3%; in the test with PC-3 prostate it was 45%. In addition, the growth with SK-MEL-5 melanoma is 104%; in the test with UACC-62 melanoma, 86.2%; in the test on LOX IMVI melanoma, 44.1%; in the test on SK-MEL-28 melanoma, 104%; in the test with SK-MEL-2 melanoma, 100%; in the test on EKVX NSCLC, 83.3%. For the same molecule, the growth is 38.5% in the test on SN12C renal; 33.2% in the test with UO-31 renal; 111% with TK-10 renal; 75.5% with ACHN renal; 33.2% in the test with CAKI-1 renal; 73.3% in the test on CCRF-CEM leukemia. Besides, in the test with MOLT-4 leukemia, the growth is 72.5%.
As for `Nc1n[nH]c2cccc(C#Cc3cccc(C(=O)Nc4cc(CN5CCOCC5)cc(C(F)(F)F)c4)c3)c12`, the growth in the test on HCT-15 colon is 31.8%; with HT29 colon, 18%; in the test with SNB-75 CNS, 44.1%; in the test with SNB-19 CNS, 66.7%; in the test on U251 CNS it was 51%; with PC-3 prostate, 36.9%. The growth in the test with SK-MEL-5 melanoma is 29%; in the test on UACC-62 melanoma it was 11.7%; with LOX IMVI melanoma, 7.72% (active); in the test on SK-MEL-28 melanoma, 14.6%; in the test on SK-MEL-2 melanoma it was 4.06% (active); with EKVX NSCLC it was 60.6%. Also, the growth in the test on SN12C renal was 39.1%; with UO-31 renal, 17.6%; in the test with TK-10 renal it was 67.7%; in the test with ACHN renal it was 27%; with CAKI-1 renal it was 48.8%; in the test with CCRF-CEM leukemia, 19.4%. In the test with MOLT-4 leukemia, the growth is 23.8%.
In the case of `COc1ccc(NC(=O)c2cc(NCc3cc(O)ccc3O)ccc2O)cc1`, the growth in the test with HCT-15 colon was 97%; in the test on HT29 colon, 89.7%; with SNB-75 CNS, 101%; in the test on SNB-19 CNS it was 90%; in the test on U251 CNS, 91.1%; with PC-3 prostate, 64.1%. For the same molecule, the growth in the test with SK-MEL-5 melanoma is 92.6%; in the test on UACC-62 melanoma it was 94.6%; in the test on LOX IMVI melanoma it was 94.3%; with SK-MEL-28 melanoma it was 98.5%; in the test on SK-MEL-2 melanoma, 89.3%; in the test on EKVX NSCLC, 100%. Besides, the growth with SN12C renal is 85.8%; in the test on UO-31 renal it was 65.8%; in the test on TK-10 renal it was 118%; in the test on ACHN renal, 97.4%; in the test on CAKI-1 renal, 107%; in the test with CCRF-CEM leukemia, 28.5%. The growth in the test on MOLT-4 leukemia was 65.2%.
`CN[C@@H](C)C(=O)N[C@H]1CCS[C@H]2CC(C)(C)[C@@H](C(=O)N[C@H]3c4ccccc4C[C@H]3OCC#CC#CCO[C@@H]3Cc4ccccc4[C@@H]3NC(=O)[C@H]3N4C(=O)[C@@H](NC(=O)[C@H](C)NC)CCS[C@H]4CC3(C)C)N2C1=O`: the growth in the test on HCT-15 colon is 109%; with HT29 colon, 112%; in the test with SNB-75 CNS it was 16.5%; with SNB-19 CNS, 97.1%; in the test with U251 CNS it was 100%; in the test with PC-3 prostate, 102%. For the same molecule, the growth was 66.2% with SK-MEL-5 melanoma; 102% in the test on UACC-62 melanoma; 69.7% with LOX IMVI melanoma; 107% in the test with SK-MEL-28 melanoma; 73.7% in the test with SK-MEL-2 melanoma; 121% in the test with EKVX NSCLC. In addition, the growth was 97.8% in the test with SN12C renal; 97.8% with UO-31 renal; 130% in the test with TK-10 renal; 106% in the test on ACHN renal; 99.9% in the test with CAKI-1 renal; 25.1% in the test with CCRF-CEM leukemia. Besides, the growth in the test with MOLT-4 leukemia was 95.5%.
Turning to `N=C(N)c1ccc(OCCCCCCCCCCOc2ccc(C(=N)N)cc2)cc1`, the growth with HCT-15 colon was 37.3%; in the test on HT29 colon it was -90.8% (active); in the test with SNB-75 CNS, -76.9% (active); in the test with SNB-19 CNS, -91.9% (active); with U251 CNS, -85.5% (active); with PC-3 prostate, -91.3% (active). For the same molecule, the growth was -96.1% (active) in the test with SK-MEL-5 melanoma; -97.2% (active) with UACC-62 melanoma; -97.3% (active) in the test with LOX IMVI melanoma; -93.9% (active) in the test with SK-MEL-28 melanoma; -90.3% (active) in the test on SK-MEL-2 melanoma; -84.4% (active) in the test with EKVX NSCLC. The growth is -96.3% (active) with SN12C renal; 43.9% in the test with UO-31 renal; -93.5% (active) with TK-10 renal; -21.3% (active) in the test with ACHN renal; -94.8% (active) with CAKI-1 renal; -47.8% (active) with CCRF-CEM leukemia. Also, the growth in the test on MOLT-4 leukemia was -61% (active).
